In PubChem BioAssay (EPA / NIEHS):
Records with an inconclusive call do not appear. Activity calls are given as the source filed them. The calls were made as follows, unless noted: active = hit-call score of the fitted dose curve at least 0.9, where 1 is the maximum; inconclusive = response in the unintended direction; inactive = score below 0.9.

Legend:
[1] = target: Bile acid receptor (Homo sapiens) (UniProt Q96RI1); assay: ATG_FXR_TRANS: Attagene TRANS-FACTORIAL HepG2 Assay for Farnesoid X Receptor (FXR) (AID 2282979); details: HepG2 Attagene TRANS FXR-GAL4 reporter transcription;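 also: hits raise reporter mRNA above DMSO so AC50 marks FXR activation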
Chain of Bile acid receptor (Homo sapiens) (Q96RI1 whole entry, looked up, the tested form may be a part): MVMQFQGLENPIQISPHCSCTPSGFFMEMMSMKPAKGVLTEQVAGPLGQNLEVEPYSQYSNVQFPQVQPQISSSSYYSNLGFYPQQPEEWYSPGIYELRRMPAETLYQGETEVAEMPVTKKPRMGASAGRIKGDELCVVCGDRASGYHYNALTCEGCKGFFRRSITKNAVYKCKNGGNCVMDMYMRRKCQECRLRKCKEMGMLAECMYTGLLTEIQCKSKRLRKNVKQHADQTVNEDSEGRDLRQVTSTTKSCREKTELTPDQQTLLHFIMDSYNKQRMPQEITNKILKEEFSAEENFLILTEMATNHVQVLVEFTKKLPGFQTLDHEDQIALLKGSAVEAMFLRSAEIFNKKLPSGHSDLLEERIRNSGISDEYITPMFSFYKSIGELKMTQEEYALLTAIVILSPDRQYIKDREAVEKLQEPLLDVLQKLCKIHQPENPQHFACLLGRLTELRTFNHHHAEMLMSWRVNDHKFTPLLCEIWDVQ
Method in brief: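 HepG2 cells transiently transfected with reporter constructs in which a chimeric FXR-GAL4 protein drives a GAL4-UAS reporter; 24 h compound exposure. Reporter mRNA measured by RT-PCR, FAM labelling, HpaI digestion and capillary electrophoresis; gain-of-signal versus DMSO.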

[2] = target: Hepatocyte nuclear factor 4-alpha (Homo sapiens) (UniProt P41235); assay: ATG_HNF4a_TRANS: Attagene TRANS-FACTORIAL HepG2 Assay for human Hepatocyte Nuclear Factor 4 alpha (HNF4a) (AID 2282982); details: HepG2 HNF4a transactivation reporter, mRNA readout
Chain of Hepatocyte nuclear factor 4-alpha (Homo sapiens) (P41235 whole entry, looked up, the tested form may be a part): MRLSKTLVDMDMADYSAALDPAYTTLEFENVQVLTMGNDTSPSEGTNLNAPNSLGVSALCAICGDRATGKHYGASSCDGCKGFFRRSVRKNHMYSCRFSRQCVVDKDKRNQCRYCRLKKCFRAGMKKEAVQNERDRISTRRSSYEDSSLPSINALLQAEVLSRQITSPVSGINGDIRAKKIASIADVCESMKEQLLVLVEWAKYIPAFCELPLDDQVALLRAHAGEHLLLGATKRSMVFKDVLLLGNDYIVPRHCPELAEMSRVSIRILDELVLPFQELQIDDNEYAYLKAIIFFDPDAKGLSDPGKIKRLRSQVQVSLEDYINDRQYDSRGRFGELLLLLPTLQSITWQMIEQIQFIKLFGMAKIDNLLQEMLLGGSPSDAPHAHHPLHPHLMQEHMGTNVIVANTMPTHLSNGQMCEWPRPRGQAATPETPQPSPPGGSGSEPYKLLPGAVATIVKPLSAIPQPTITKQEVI
Method in brief: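 Gain-of-signal mRNA induction, relative to DMSO vehicle, was read after 24 h compound treatment of HepG2 cells bearing transfected GAL4-UAS reporters. Detection used RT-PCR, 6-FAM primer extension and capillary electrophoresis.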

[3] = ATG_M_32_TRANS: Attagene TRANS-FACTORIAL HepG2 Assay for M32 Transcription Factor (Internal Marker) (AID 2282984); details: HepG2 Attagene TRANS M32 internal marker reporter
Method in brief: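 Capillary electrophoresis of 6-FAM-labelled reporter fragments gives the signal; data fitted for gain over DMSO negative control. Source: HepG2 cells bearing transient multiple reporter transcription units, 24 h exposure.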

[4] = target: Nuclear receptor subfamily 4 group A member 2 (Homo sapiens) (UniProt P43354); assay: ATG_NURR1_TRANS: Attagene TRANS-FACTORIAL HepG2 Assay for human Nuclear Receptor Related Protein 1 (NURR1) (AID 2282985); details: HepG2 Attagene TRANS reporter, mRNA readout
Chain of Nuclear receptor subfamily 4 group A member 2 (Homo sapiens) (P43354 whole entry, looked up): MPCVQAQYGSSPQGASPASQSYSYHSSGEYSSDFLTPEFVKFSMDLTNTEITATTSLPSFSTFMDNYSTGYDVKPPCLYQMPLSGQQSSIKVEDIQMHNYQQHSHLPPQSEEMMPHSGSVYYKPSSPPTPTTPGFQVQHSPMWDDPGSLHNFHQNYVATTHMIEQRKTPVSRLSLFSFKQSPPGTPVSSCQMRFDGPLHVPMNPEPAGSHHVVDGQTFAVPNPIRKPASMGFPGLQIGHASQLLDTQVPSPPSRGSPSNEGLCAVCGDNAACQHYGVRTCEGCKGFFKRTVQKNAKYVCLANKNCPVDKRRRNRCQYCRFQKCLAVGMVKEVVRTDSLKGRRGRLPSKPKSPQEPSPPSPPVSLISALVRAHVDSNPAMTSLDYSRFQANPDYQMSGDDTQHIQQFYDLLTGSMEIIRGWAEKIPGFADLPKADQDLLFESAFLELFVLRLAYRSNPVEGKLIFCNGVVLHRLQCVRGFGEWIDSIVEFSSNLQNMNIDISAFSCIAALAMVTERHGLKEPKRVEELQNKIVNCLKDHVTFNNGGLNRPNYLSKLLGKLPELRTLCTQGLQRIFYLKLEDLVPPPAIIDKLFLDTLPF
Method in brief: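 HepG2 / transient MRTU transfection / 24 h compound exposure / RT-PCR + CE fluorescence of reporter mRNA / gain-of-signal vs DMSO.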

[5] = target: Transcriptional activator Myb (Homo sapiens) (UniProt P10242); assay: ATG_Myb_CIS: Attagene CIS-FACTORIAL HepG2 Assay for human Myeloblastosis (Myb) Proto-Oncogene Transcription Factor (AID 2282986; active = hit-call score of the fitted dose curve at least 0.9, where 1 is the maximum; inactive = score below 0.9); details: HepG2 Attagene CIS-FACTORIAL Myb reporter transcription; actives raise or lower the signal
Chain of Transcriptional activator Myb (Homo sapiens) (P10242 whole entry, looked up): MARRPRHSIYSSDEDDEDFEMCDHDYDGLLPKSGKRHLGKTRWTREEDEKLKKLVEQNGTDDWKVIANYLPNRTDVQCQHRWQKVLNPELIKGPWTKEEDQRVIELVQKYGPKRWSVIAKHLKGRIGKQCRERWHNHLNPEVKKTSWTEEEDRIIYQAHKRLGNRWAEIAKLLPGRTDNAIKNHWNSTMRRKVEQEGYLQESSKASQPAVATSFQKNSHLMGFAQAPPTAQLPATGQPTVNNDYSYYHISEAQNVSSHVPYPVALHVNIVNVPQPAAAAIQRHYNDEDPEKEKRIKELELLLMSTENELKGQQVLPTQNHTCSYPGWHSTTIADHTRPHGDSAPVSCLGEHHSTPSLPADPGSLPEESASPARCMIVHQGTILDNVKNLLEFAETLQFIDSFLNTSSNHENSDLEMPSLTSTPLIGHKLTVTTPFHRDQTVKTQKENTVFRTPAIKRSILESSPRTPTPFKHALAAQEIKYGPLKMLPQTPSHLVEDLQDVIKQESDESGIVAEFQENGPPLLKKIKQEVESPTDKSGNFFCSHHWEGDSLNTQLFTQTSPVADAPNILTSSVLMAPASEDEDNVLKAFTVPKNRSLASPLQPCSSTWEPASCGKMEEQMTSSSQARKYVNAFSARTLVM
Method in brief: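 After 24 h of compound dosing, total RNA from transfected HepG2 cells is reverse-transcribed and the reporter sequences amplified, labeled and separated by capillary electrophoresis. Values come from bidirectional fitting against DMSO.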

[6] = target: Oxysterols receptor LXR-beta (Homo sapiens) (UniProt P55055); assay: ATG_LXRb_TRANS: Attagene TRANS-FACTORIAL HepG2 Assay for human Liver X Receptor beta (LXRb) (AID 2282981); details: HepG2 Attagene TRANS GAL4-LXRb reporter, mRNA
Chain of Oxysterols receptor LXR-beta (Homo sapiens) (P55055 whole entry, looked up, the tested form may be a part): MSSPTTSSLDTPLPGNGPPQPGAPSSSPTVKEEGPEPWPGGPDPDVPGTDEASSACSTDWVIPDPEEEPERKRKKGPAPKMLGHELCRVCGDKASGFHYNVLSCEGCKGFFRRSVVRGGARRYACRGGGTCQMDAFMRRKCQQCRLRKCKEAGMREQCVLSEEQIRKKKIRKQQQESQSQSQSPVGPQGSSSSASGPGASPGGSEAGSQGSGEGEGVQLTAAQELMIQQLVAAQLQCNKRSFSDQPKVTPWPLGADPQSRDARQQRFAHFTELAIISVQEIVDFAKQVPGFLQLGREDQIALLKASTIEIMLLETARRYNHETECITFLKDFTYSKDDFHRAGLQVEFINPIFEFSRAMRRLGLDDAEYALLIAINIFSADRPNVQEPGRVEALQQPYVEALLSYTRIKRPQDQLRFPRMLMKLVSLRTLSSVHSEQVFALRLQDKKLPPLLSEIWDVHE
Method in brief: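 Gain-of-signal mRNA reporter endpoint, DMSO as negative control. Transiently transfected HepG2 cells carrying the NR-Gal4 chimera and GAL4-UAS reporter units were treated 24 h; transcripts quantified by RT-PCR and capillary electrophoresis fluorescence.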

[7] = ATG_M_06_TRANS: Attagene TRANS-FACTORIAL HepG2 Assay for M06 Transcription Factor (Internal Marker) (AID 2282983); details: HepG2 Attagene TRANS M06 internal marker reporter
Method in brief: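 HepG2 cells transiently transfected with multiplexed GAL4-UAS reporter transcription units; after 24 h compound exposure, reporter mRNA measured by RT-PCR, FAM-labelled primer extension, HpaI digestion and capillary electrophoresis. Gain-of-signal fitted versus DMSO baseline; background control readout.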

[8] = target: Oxysterols receptor LXR-alpha (Homo sapiens) (UniProt Q13133); assay: ATG_LXRa_TRANS: Attagene TRANS-FACTORIAL HepG2 Assay for human Liver X Receptor alpha (LXRa) (AID 2282980); details: HepG2 Attagene TRANS reporter, LXRa transactivation
Chain of Oxysterols receptor LXR-alpha (Homo sapiens) (Q13133 whole entry, looked up, the tested form may be a part): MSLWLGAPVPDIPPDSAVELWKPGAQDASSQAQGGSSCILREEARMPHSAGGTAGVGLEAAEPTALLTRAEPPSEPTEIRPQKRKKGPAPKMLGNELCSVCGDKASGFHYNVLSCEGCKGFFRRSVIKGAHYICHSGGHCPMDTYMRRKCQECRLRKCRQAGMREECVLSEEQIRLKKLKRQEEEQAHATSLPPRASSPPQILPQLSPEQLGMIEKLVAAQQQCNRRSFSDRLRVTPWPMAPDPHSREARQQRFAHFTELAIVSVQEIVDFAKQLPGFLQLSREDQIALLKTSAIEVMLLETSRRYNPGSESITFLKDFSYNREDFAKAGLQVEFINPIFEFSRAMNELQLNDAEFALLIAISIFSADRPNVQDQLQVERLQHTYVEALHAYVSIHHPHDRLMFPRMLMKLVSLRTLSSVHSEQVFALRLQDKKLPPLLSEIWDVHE
Method in brief: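 HepG2 cells were transiently transfected with multiplexed reporter units driven by chimeric LXRa–GAL4 fusion proteins, then dosed for 24 h. Reporter mRNA was quantified by RT-PCR, fluorescent labelling and capillary electrophoresis; gain of signal fitted against DMSO baseline.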

Measured: outcome

CCCCC(C=O)CC (stereo unspecified)
inactive: [1] | [2] | [3] | [4] | [5]

CCCCC(=O)O
not listed: [2] | [8]
inactive: all other assays above

CCOB(OCC)OCC
inactive: [1] | [7] | [3] | [5]

CC(C)=NNC(N)=S
inactive: [1] | [7] | [4] | [5]

C=CC(C)(CCC=C(C)C)OC(=O)C=Cc1ccccc1 (stereo unspecified)
inactive: [1] | [6] | [7]

CCCCCCOc1ccc(N)cc1
inactive: [1] | [7] | [3] | [5]

CC1(C)C(=O)N(CO)C(=O)N1CO
inactive: [1] | [6] | [7] | [3] | [5]

CCCCc1ccc(Cl)cc1
inactive: [1] | [7] | [3] | [4] | [5]

CCCCCCCOC(=O)c1ccc(O)cc1
inactive: [1] | [6] | [7] | [3] | [4]

CC1=C(O)C(=O)C(C)O1 (stereo unspecified)
not listed: [2] | [8]
inactive: all other assays above

C=CCCCCCCCCOC(C)=O
inactive: [1] | [2] | [4] | [5]

COC(Cc1ccccc1)OC
not listed: [1]
inactive: all other assays above

CCC(C)C(=O)OCCc1ccccc1 (stereo unspecified)
inactive: [1] | [6] | [2] | [7] | [5]

O=C(O[C@@H]1Cc2c(O)cc(O)cc2O[C@@H]1c1cc(O)c(O)c(O)c1)c1cc(O)c(O)c(O)c1
not listed: [1] | [2]
inactive: all other assays above

CCOC(=O)c1ccc(C)cc1
not listed: [1] | [3]
inactive: all other assays above

CC1(C)CC(O)CC(C)(C)N1[O]
inactive: [1] | [6] | [2] | [7] | [4]

CCCC/C=C/C=C\C=O
inactive: [1] | [6] | [3] | [5]

CCCCNS(=O)(=O)c1ccc(C)cc1
inactive: [8] | [6] | [7] | [4] | [5]

CC1=CCC(C(C)C)C=C1 (stereo unspecified)
not listed: [1] | [2]
inactive: all other assays above

CCCCNS(=O)(=O)c1ccccc1
inactive: [1] | [6] | [7] | [3] | [5]

CCCCCCCCCCCCC
not listed: [2] | [8]
inactive: all other assays above
